The text below walks through data of PubChem BioAssay (Tox21).

A number with no mark means an inactive call. Records with an inconclusive call do not appear. Calls of active or inactive are those of the source. Unless noted, the call rests on the fitted dose curve; in most records, active means well fitted curve in the direction sought with a large enough effect in the repeat runs; inconclusive means weak or mixed curves; inactive means no such curve, though single readings can be large; an effect the other way counts as inactive or inconclusive.

A short description of experiment [1]: A CellTox Green Cytotoxicity Assay to monitor cytotoxicity in HepG2 cells - 16 hour (AID 1224876). Further: nearly all actives have a fitted effect of over 45% in size. In short, it runs like this:
(§1)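 Cytotoxicity was tracked as dead-cell DNA fluorescence in HepG2 cells treated with test compounds at 37 C; each time-point value comes from one kinetic series spanning 0, 8, 16, 24, 32 and 40 h.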

A short description of experiment [2]: qHTS RealTime-Glo MT Cell Viability Assay in HepG2 cells - 32 hour (AID 1224877). Further: nearly all actives have a fitted effect of over 55% in size. In short, it runs like this:
(§2)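 HepG2 suspension premixed with RealTime-Glo reagents is plated at 600 cells per well and left 5 h at 37 C/5% CO2. Compounds in DMSO then go in, and bioluminescence reflecting viable cell number is recorded over 40 h.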
(In general: qHTS replaces the single test concentration by a dilution series.)

Experiment [3] can be described thus: A CellTox Green Cytotoxicity Assay to monitor cytotoxicity in HepG2 cells - 24 hour (AID 1224878). Further: nearly all actives have a fitted effect of over 45% in size. In short, it runs like this:
as §1

Experiment [4] is described as follows: A CellTox Green Cytotoxicity Assay to monitor cytotoxicity in HepG2 cells - 40 hour (AID 1224879). Further: nearly all actives have a fitted effect of over 40% in size. The method, boiled down:
as §1

A short description of experiment [5]: qHTS RealTime-Glo MT Cell Viability Assay in HEK293 cells - 0 hour (AID 1224880). Further: top concentration of the series differs between compounds; nearly all actives have a fitted effect of over 45% in size. In short, it runs like this:
(§3)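 Kinetic, non-lysing viability readout. Seed HEK293 (600/well) with reagent, incubate 5 h at 37 C/5% CO2, pin 23 nL compound in DMSO, incubate at 37 C, read luminescence at 0, 8, 16, 24, 32, 40 h.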

Experiment [6] is described as follows: A CellTox Green Cytotoxicity Assay to monitor cytotoxicity in HepG2 cells - 32 hour (AID 1224883). Further: nearly all actives have a fitted effect of over 50% in size. The method, boiled down:
as §1

Experiment [7] is described as follows: A CellTox Green Cytotoxicity Assay to monitor cytotoxicity in HEK293 cells - 8 hour (AID 1224884). Further: nearly all actives have a fitted effect of over 35% in size. In short, it runs like this:
(§4)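 Real-time, in one plate: 600 HEK293 cells/well with dead-cell DNA dye, pinned compound after 5 h, 37 C incubation over 40 h; viable cells give no appreciable fluorescence.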

Experiment [8] is described as follows: qHTS RealTime-Glo MT Cell Viability Assay in HepG2 cells - 16 hour (AID 1224885). Further: nearly all actives have a fitted effect of over 50% in size. The method, boiled down:
as §2

A short description of experiment [9]: qHTS RealTime-Glo MT Cell Viability Assay in HEK293 cells - 24 hour (AID 1224886). Further: top concentration of the series differs between compounds; nearly all actives have a fitted effect of over 50% in size. The method, boiled down:
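Reads taken at 0, 8, 16, 24, 32 and 40 h from the same wells. HEK293 cells (600/well) carried RealTime-Glo reagents from seeding, with compound added after a 5 h settle at 37 C.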

Experiment [10] can be described thus: qHTS RealTime-Glo MT Cell Viability Assay in HEK293 cells - 8 hour (AID 1224887). Further: top concentration of the series differs between compounds; nearly all actives have a fitted effect of over 50% in size. The method, boiled down: as §3
Experiment [11] can be described thus: A CellTox Green Cytotoxicity Assay to monitor cytotoxicity in HEK293 cells - 16 hour (AID 1224888). Further: nearly all actives have a fitted effect of over 35% in size. The method, boiled down: as §4
Experiment [12] can be described thus: qHTS RealTime-Glo MT Cell Viability Assay in HepG2 cells - 0 hour (AID 1224889). Further: nearly all actives have a fitted effect of over 50% in size. Further: potency means the concentration at half of the fitted maximal effect. In short, it runs like this:
as §2

Experiment [13] is described as follows: A CellTox Green Cytotoxicity Assay to monitor cytotoxicity in HepG2 cells - 8 hour (AID 1224890). Further: nearly all actives have a fitted effect of over 45% in size. In short, it runs like this: as §1
A short description of experiment [14]: qHTS assay to identify small molecule antagonists of the estrogen receptor alpha (ER-alpha) signaling pathway using the BG1 cell line in the presence of 0.1 nM 17-beta-estradiol - cell viability counter screen (AID 1259241). Further: nearly all actives have a fitted effect of over 40% in size. In short, it runs like this:
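Cells were plated and left 24 hr, compounds in DMSO were pinned in, 17beta-estradiol was added to 0.1 nM final, and after 22 hr CellTiter-Fluor reagent was added for 30 min before fluorescence was read.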

Experiment [15] can be described thus: qHTS assay to identify small molecule antagonists of the androgen receptor (AR) signaling pathway using the MDA cell line in the presence of 0.5 nM R1881 - cell viability counter screen (AID 1259242). Further: nearly all actives have a fitted effect of over 45% in size. The method, boiled down:
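Cells seeded at 3,000/well and allowed 5 hr at 37C, 0% CO2 before compound transfer and R1881 (0.5 nM final) addition; 16 hr later, live-cell protease fluorescence indicated cytotoxicity.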

Experiment [16] has as its target Estrogen receptor (Homo sapiens) (UniProt P03372). Briefly: qHTS assay to identify small molecule antagonists of the estrogen receptor alpha (ER-alpha) signaling pathway using the BG1 cell line in the presence of 0.1 nM 17-beta-estradiol (AID 1259244). Further: nearly all actives have a fitted effect of over 50% in size. The method, boiled down: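 Luciferase signal from VM7Luc4E2 ERE-reporter cells, co-dosed with test compound and 0.1 nM final 17beta-estradiol for 22 h, read with ONE-Glo.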

Experiment [17] is described as follows: qHTS assay to identify small molecule phospholipidosis (PLD) inducers (AID 1259344; active means well fitted curve in the direction sought with a large enough effect; an effect the other way counts as inactive or inconclusive). In short, it runs like this:
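Accumulated phospholipid, stained red by LipidTOX during 24 h compound treatment of HepG2 cells at 37 C, is quantified from images as pit number and intensity, normalised per cell using Hoechst-stained nuclei.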

Experiment [18] can be described thus: A CellTox Green Cytotoxicity Assay to monitor cytotoxicity in HEK293 cells - 32 hour (AID 1224881). Further: nearly all actives have a fitted effect of over 40% in size. The method, boiled down:
as §4

Experiment [19] in a line: A CellTox Green Cytotoxicity Assay to monitor cytotoxicity in HepG2 cells - 0 hour (AID 1224882). Further: nearly all actives have a fitted effect of over 35% in size. The method, boiled down: as §1
Experiment [20] is described as follows: qHTS assay to identify small molecule HDAC inhibitors (AID 1259364). The method, boiled down: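 HCT-116 wt cells, 1,500/well, overnight attach. Compounds (DMSO) 2 h, 37 °C. HDAC-Glo I/II, 30 min RT. Luminescence.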
On the % scale 0 is the no-effect control and ±100 the full control effect.

Chain of Estrogen receptor (Homo sapiens) (P03372 whole entry, looked up): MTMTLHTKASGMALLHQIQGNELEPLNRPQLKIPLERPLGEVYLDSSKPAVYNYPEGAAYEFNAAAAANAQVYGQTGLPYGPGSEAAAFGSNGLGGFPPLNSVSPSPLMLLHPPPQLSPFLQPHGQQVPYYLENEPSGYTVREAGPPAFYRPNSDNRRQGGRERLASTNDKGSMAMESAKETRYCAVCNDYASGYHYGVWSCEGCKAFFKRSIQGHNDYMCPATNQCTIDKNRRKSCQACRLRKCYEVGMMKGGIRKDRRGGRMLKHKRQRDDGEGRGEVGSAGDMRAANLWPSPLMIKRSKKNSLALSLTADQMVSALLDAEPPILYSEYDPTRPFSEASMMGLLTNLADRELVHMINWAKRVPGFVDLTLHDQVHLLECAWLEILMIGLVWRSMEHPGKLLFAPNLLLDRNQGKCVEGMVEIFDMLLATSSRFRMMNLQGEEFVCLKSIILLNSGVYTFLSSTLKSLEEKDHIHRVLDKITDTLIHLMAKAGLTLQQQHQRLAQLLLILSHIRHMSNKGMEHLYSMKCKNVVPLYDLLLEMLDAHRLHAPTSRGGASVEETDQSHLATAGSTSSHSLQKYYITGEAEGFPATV

For the molecule `CCS(=O)(=O)CCn1c([N+](=O)[O-])cnc1C`, the Potency entry in experiment [1], in [3], in [4], in [6], in [7] and in experiment [9] was “inactive” in each case. Moreover, the Potency entry in experiment [10], in [11], in experiment [12], in [13], in experiment [14] and in experiment [15] was “inactive” in each case. Also, in [16], the Potency result was “inactive”. For the same molecule, the outcome in experiment [2], in experiment [5], in [8] and in [17] was inactive.

For `NS(=O)(=O)c1ccccc1OC(F)(F)F`, the Potency entry in experiment [1], in experiment [3], in [4], in [18], in experiment [19] and in experiment [6] was “inactive” each time. Further, the Potency entry in experiment [7], in [10], in experiment [11], in [12], in experiment [13] and in [14] was “inactive” throughout. Also, the Potency result in experiment [15] and in experiment [20] was “inactive” throughout. In addition, the call in experiment [2] and in experiment [8] was inactive.

As to `C[C@@H]1C[C@H]2[C@@H]3C[C@H](F)C4=CC(=O)C=C[C@]4(C)[C@@]3(F)[C@@H](O)C[C@]2(C)[C@@]1(O)C(=O)CO`, the Potency result in [1], in [4], in experiment [18], in [7], in experiment [9] and in experiment [10] was “inactive” each time. Moreover, the Potency result in [11], in experiment [14], in experiment [15] and in experiment [20] was “inactive” in each case. Moreover, the molecule was called inactive in experiment [2], in experiment [8] and in [17]. For the same molecule, in experiment [12], the Potency is 21.3 µM (active).

As for `NC(=O)NC(=O)Cc1ccccc1`, the Potency result in experiment [1], in experiment [3], in experiment [4], in experiment [19], in experiment [6] and in experiment [7] was “inactive” in each case. In addition, the Potency entry in [10], in experiment [11], in experiment [12], in experiment [13], in experiment [14] and in experiment [15] was “inactive” each time. Further, the Potency result in experiment [16] and in experiment [20] was “inactive” each time. Moreover, the call in experiment [2], in [5], in experiment [8] and in experiment [17] was inactive.

As for `CCOC(=O)CC#N`, the molecule was called inactive in experiment [2], in experiment [5] and in experiment [8]. For the same molecule, the Potency result in [3], in experiment [4], in experiment [18], in [19], in experiment [6] and in experiment [7] was “inactive” throughout. Besides, the Potency result in experiment [9], in experiment [10], in experiment [11], in experiment [12], in [13] and in [14] was “inactive” throughout. Further, the Potency result in experiment [15], in experiment [16] and in experiment [20] was “inactive” in each case.

Take `O=C(O)CCNC(=O)c1ccccc1`: the Potency result in experiment [1], in experiment [3], in experiment [4], in experiment [19], in experiment [6] and in [7] was “inactive” in each case. In addition, the Potency entry in experiment [9], in [10], in experiment [12], in experiment [13], in [15] and in experiment [16] was “inactive” each time. Besides, the Potency result in experiment [20] was “inactive”. Further, the call in [2], in [5], in [8] and in experiment [17] was inactive.

With `O=C(O)/C=C/c1ccccc1`, the molecule was called inactive in experiment [2], in [5], in experiment [8] and in [17]. Further, the Potency result in [3], in experiment [4], in [18], in [19], in [6] and in experiment [7] was “inactive” throughout. For the same molecule, the Potency result in experiment [9], in experiment [10], in experiment [11], in [12], in [13] and in [14] was “inactive” throughout. The Potency result in experiment [15], in experiment [16] and in [20] was “inactive” in each case.

Turning to `O=CO`, the cytotoxicity increase in experiment [1] was -13.8% [at 6.97 µM]; in experiment [4] it was -21.3% [at 6.97 µM]; in experiment [6], -19.2% [at 6.97 µM]; in [13], -4.28% [at 6.97 µM]. For the same molecule, the activity change, negative = cytotoxic in experiment [2] is 7.5% [at 6.97 µM]; in experiment [8], -5.47% [at 6.97 µM]. In addition, the cytotoxicity in experiment [3] was -17.2% [at 6.97 µM]; in [19] it was -9.11% [at 6.97 µM]. In addition, the activity change, negative = cytotoxicity in experiment [5] is 3.48% [at 6.97 µM]; in experiment [9] it was 1.22% [at 6.97 µM]; in experiment [10] it was 8.18% [at 6.97 µM]; in [12] it was -14.6% [at 6.97 µM]; in experiment [14] it was -0.2% [at 8.39 µM]. Further, the viability change, negative = cytotoxic in experiment [15] is 2.31% [at 8.39 µM]. In experiment [20], the activity change, negative = inhibition was -0.333% [at 8.39 µM].

In the case of `CCCCOC(=O)C(=O)OCCCC`, the molecule was classed as inactive in [2], in experiment [5] and in experiment [8]. Moreover, the Potency result in experiment [3], in experiment [4], in experiment [18], in [19], in experiment [6] and in experiment [7] was “inactive” in each case. In addition, the Potency entry in experiment [9], in experiment [10], in experiment [11], in experiment [12], in [13] and in experiment [14] was “inactive” throughout. Besides, the Potency result in [15] and in experiment [20] was “inactive” throughout.

Consider `C=CCOCC(O)CCl` (configuration not stated), for which the molecule was classed as inactive in experiment [2], in experiment [5] and in [8]. Also, the Potency result in experiment [3], in [4], in experiment [18], in experiment [19], in experiment [6] and in experiment [7] was “inactive” each time. Besides, the Potency result in experiment [9], in [10], in [11], in experiment [12], in [13] and in [14] was “inactive” each time. Further, the Potency result in experiment [15], in experiment [16] and in experiment [20] was “inactive” in each case.

In the case of `C[N+](C)(C)CC(O)CCl` (configuration not stated), the Potency result in experiment [1], in [3], in experiment [4], in experiment [6], in experiment [7] and in [9] was “inactive” in each case. Besides, the Potency result in [10], in [11], in experiment [12], in experiment [13], in experiment [15] and in [16] was “inactive” each time. The result in [2], in experiment [5] and in experiment [8] was inactive.

`Nc1ccc(C(=O)OCC(O)CO)cc1` (configuration not stated): the result in experiment [2], in experiment [5] and in experiment [8] was inactive. Further, the Potency result in experiment [3], in experiment [4], in experiment [18], in experiment [19], in [6] and in experiment [7] was “inactive” in each case. For the same molecule, the Potency result in experiment [9], in [10], in experiment [11], in [12], in experiment [13] and in experiment [14] was “inactive” throughout. Further, the Potency result in [15], in [16] and in experiment [20] was “inactive” each time.
